Compounds with a hit are over-represented: about 21% of the library has one in this group of screens.
CHX counter: counter-screen for Shiga toxin inhibitors: cycloheximide protein synthesis inhibition. cell reporter, cycloheximide protein synthesis inhibition counterscreen. max response, %. 300,000 compounds, 12% hits. AID 2314; in the data active = max response mostly above about 13%, no sharp cut-off; inactive = mostly below about 14%; note: read at 38.3 µM for the half of the compounds with a filed dose; 0% is about no effect
Pf growth 48h: inhibits P. falciparum growth in the first generation, 48 h; P. falciparum luciferase growth in erythrocytes, 48 h; Potency, µM (highest dose often 28.7 µM), inactives show at the highest dose activity change, negative = inhibition, usual class: inhibitors; 310,000 compounds, 5.9% hits; note: potency is the fitted concentration of half-maximal effect; % is set by controls: 0 for no effect and ±100 for the full control effect
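Read-out is firefly luciferase luminescence from an integrated reporter in P. falciparum, so falling signal marks reduced parasite growth. Infected erythrocytes were at 2% hematocrit and 0.1% parasitemia (final) in Albumax-supplemented RPMI 1640.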
Shiga inhibitor: Shiga toxin inhibition; Vero cells, Shiga toxin protein synthesis inhibition reporter; inhibition, % at 38.7 µM; 290,000 compounds, 9.2% hits; in the data active = inhibition mostly above about 28%, no sharp cut-off; inactive = mostly below about 43%; note: 0% is about no effect
Pf growth 96h: inhibits malaria parasite growth, 96 h; 320,000 compounds, 6.9% hits; Potency, µM (doses to about 28.7 µM), for the others: top-dose activity change, negative = inhibition, usual class: inhibitors; AID 504834; P. falciparum luciferase reporter growth, 96 h; note: potency is the fitted concentration of half-maximal effect; % is set by controls: 0 for no effect and ±100 for the full control effect
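Erythrocytes infected with luciferase-expressing P. falciparum were dispensed at 2% hematocrit and 0.05% parasitemia (final), then incubated with compounds 96 hours at 37 C in 5% CO2. Luminescence after detection reagent addition reported growth.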
Active calls of the source: *; i = inactive; ? = inconclusive; · = not tested or not shown; [ ] = remark or other dose. Unless noted, calls come from the whole dose curve; as a rule, active = well fitted inhibition curve with a large enough effect; inconclusive = small, poorly fitted or top-dose-only effect, or another doubt; inactive = no such curve, though single readings can be large or run the other way.

SMILES	CHX counter	Pf growth 48h	Shiga inhibitor	Pf growth 96h
CC(CCc1ccccc1)NC(=O)c1ccc(NC(=O)c2ccccc2)cc1 (stereo unspecified)	1	?	2	-13%
Cn1cnc2c1c(=O)n(Cc1ccccc1)c(=O)n2C	-4	·	-13	-30%
CC(=O)NC1=NN(C(C)=O)C(c2ccco2)S1 (stereo unspecified)	1	12%	9	24%
C=C[C@@H]1c2c(F)cccc2N(S(=O)(=O)c2ccc(C)cc2)[C@H](c2ccc(OC(C)=O)cc2)C1(C#N)C#N	·	1.7µM*	·	2.6µM*
Nc1nonc1-n1nnc(C(=O)N/N=C/c2ccccc2Br)c1CN1CCCC1	-3	38%	-8	?
O=C(COc1ccc(Cl)cc1Cl)Nc1ccccn1	-11	-82%	-23	·
COc1ccc(NC(=O)CSc2nccn2Cc2ccccc2)cc1	53*	-12%	164*	-16%
CCNc1nnc(-c2ccc(C)cc2)o1	42*	98%	107*	10%
COc1cccc(CN(C)C(=O)CCNC(=O)c2ccc(Br)cc2)c1	1	?	-5	50%
Cn1c(SCC(=O)c2ccc(F)cc2)nnc1-c1cccnc1	10	-4%[5.75 µM]	25	?
COC(=O)CCN(C(=O)c1cccc([N+](=O)[O-])c1)c1ccccn1	1	8%	-15	7%
C/C(NC(=O)c1ccccc1F)=C1\C(=O)C[C@@H]2[C@H]1C2(C)C	14*	-4%	35	·
COc1ccc(C2/C=C\CN(S(=O)(=O)c3ccc(C)cc3)[C@H](Cc3ccccc3)C(=O)N2Cc2ccc(F)cc2)cc1 (stereo partly specified)	10	4.1µM*	16	8.3µM*
O=C(/C=C/Nc1ccc(S(=O)(=O)Nc2ncccn2)cc1)c1ccc(Cl)c(Cl)c1	-1	17%	15	0%
O=C(COc1ccc2ccccc2c1)N/N=C/C1CC=CCC1 (stereo unspecified)	-4	-3%	2	?
COc1cc2c3c(c1)C1(C(=O)N3C(C)(C)C=C2C)C(C#N)=C(N)Oc2cc(C)oc(=O)c21 (stereo unspecified)	-2	5.9µM*	2	-28%
Cc1cc2ncc(C(=O)Nc3ccsc3C(=O)O)c(C)n2n1	18*	i	20	175%
CCOc1ccc(S(=O)(=O)N2CCN(C(=S)NC3CC3)CC2)cc1	-1	4.1µM*	-9	?
Cn1c(SCC(=O)c2ccccc2)nnc1-c1cccs1	25*	-1%	86*	1%
CC(C)COc1cccc(C(=O)NC(=S)Nc2cccc(NC(=O)c3ccccc3Cl)c2)c1	1	7%	-7	2%
COc1cc(/C=N/O)ccc1OCc1ccc(Cl)cc1	37*	245%	70	19%
CC(=O)c1c(C(C)=O)c(C)n(C2CCCCC2)c1C	-3	-19%	-2	1.5µM*
Clc1ccc(-c2nc3nc4ccccc4nc3n2Cc2ccco2)cc1	52*	-1%	82*	?
CCNC(=S)N(CCc1ccccc1C)Cc1cc2cc(OC)c(OC)cc2[nH]c1=O	-4	?	-7	?
Cc1ccc(NC(=O)c2cnccn2)c(C)c1	21*	74%	38*	241%
SMILES	CHX counter	Pf growth 48h	Shiga inhibitor	Pf growth 96h
O=C(/C=C/c1ccc(O)cc1)c1ccc(O)cc1O	29*	?	34	?
O=C(CNC(=O)c1ccco1)NCC(c1ccco1)N1CCCCC1 (stereo unspecified)	·	-27%	·	-27%
COc1ccccc1C(=O)NCCC(=O)NCCCSc1ccccc1	·	?	·	-2%
Cc1nc(N2CCN(c3ccccn3)CC2)c2c(C)c(C(=O)N3CCN(c4ccc(F)cc4)CC3)sc2n1	1	4.7µM*	-8	1%
COC(=O)c1c(C)[nH]c(C(=O)CC#N)c1C	5	?	-10	41%
COc1ccc(-c2coc3cc(O)c(OC)cc3c2=O)cc1	·	99%	·	81%
Cc1nn(-c2ccccc2)c(N)c1C(c1ccccc1)c1c(C)nn(-c2ccccc2)c1N	-1	?	-10	13µM*
COc1cc2c(cc1OC)-c1cc(Nc3ccc4c(c3)OCCO4)nc(=O)n1CC2	67*	98%	78*	33%
CCOc1cccc(C2/C(=C(/O)c3ccc4c(c3)CC(C)O4)C(=O)C(=O)N2Cc2cccnc2)c1 (stereo unspecified)	3	?	13	?
COC(=O)c1ccc(CSc2nc3c(cnn3-c3ccccc3)c(=O)[nH]2)o1	-1	-26%	3	-21%
CC1CCC(=NNC(=O)Cc2cccn2C)CC1 (stereo unspecified)	-1	7%	3	1%
Cc1ccccc1OCC(O)CO (stereo unspecified)	·	3%	·	-14%
CC(C)CNC(=O)C1CCN(c2ccc(S(=O)(=O)N3CCOCC3)cc2[N+](=O)[O-])CC1	-6	?	-3	?
COc1ccc(S(=O)(=O)N2CCCCCC2)cc1C(=O)N(C)Cc1ccc(C(C)(C)C)cc1	0	?	-13	13µM*
Cc1cc(/C=N/n2cnnc2)c(C)n1-c1ccc(OCc2ccc(Cl)cc2)cc1	52*	·	92*	12µM*
O=C(COc1ccc(Br)cc1)N(Cc1ccccc1)c1ccccn1	15	?	53*	?
CC(C)(C)OC(=O)CNC(=O)c1[nH]cnc1C(=O)NCCCCCNC(=O)OC(C)(C)C	0	-26%	1	-11%
Cc1ccc(S(=O)(=O)N2CCC(C(=O)NCC3CCCCC3)CC2)cc1	-5	-30%	-2	?
CCc1ccc(S(=O)(=O)N2c3ccc(C)cc3C3CN(C)CCC32)cc1 (stereo unspecified)	·	10µM*	·	?
COc1cccc(CN(C)C(=O)COc2ccc(C(=O)c3ccc(Cl)cc3)cc2)c1OC	-3	?	13	?
CN(CCCCOc1ccc(F)cc1)Cc1ccccc1	6	45%	·	?
CCOC(=O)C(=CN(CCc1ccccc1)CC(=O)OC)C(=O)OCC	-3	-12%	-12	?
CCCN1C(=O)N(c2cccc(C)c2)C(C)(O)CC1(C)C (stereo unspecified)	3	-42%	11	?
NC(=O)N/N=C/c1ccccc1OC(=O)c1cc2ccccc2oc1=O	26*	23%	77*	27%
CCOC(=O)c1sc(=NC(=O)c2ccccc2Br)n(C)c1C	30*	107%	87*	39%
SMILES	CHX counter	Pf growth 48h	Shiga inhibitor	Pf growth 96h
COc1cccc2cc(C(=O)OC3CCN(C)CC3)c(=O)oc12	1	5%	-9	12µM*
Cc1cnnn1-c1cccc([N+](=O)[O-])c1	-4	-4%	27	11%
O=[N+]([O-])c1cc2c(cc1/C=N/Nc1nc(Nc3ccccc3)nc(N3CCCCC3)n1)OCO2	13	4.7µM*	14	2.9µM*
COc1ccccc1N1CC(O)=C(c2nc3ccccc3c(=O)[nH]2)C1=N	16	9.3µM*	-3	6%
COc1ccc(-c2cc(C(=O)N3CCN(c4ccccc4OC)CC3)no2)cc1	-5	-9%	-8	?
O=C(c1ccccc1)c1cc(F)c(N2CCOCC2)cc1Cl	15	9%	23	9.3µM*
COc1cc(C#Cc2c(-c3cncn3C)n(C)c3ccc(-c4ccc(OC)c(OC)c4)cc23)cc(OC)c1	·	1.3µM*	·	5.2µM*
CCCCc1ccc(N=N/C(C(=O)Nc2ccc(NC(C)=O)cc2OC)=C(/C)O)cc1	14	?	12	-2%
CCN(CCN(C)C)C(=O)C1CCN(S(=O)(=O)c2c(C)noc2/C=C/c2ccccc2F)CC1	-15	9.3µM*	-18	-14%
C=CCn1c(SCC(=O)NCC)nc2sc3c(c2c1=O)CCC3	-5	7.4µM*	-4	?

Screening results: PubChem BioAssay, National Center for Advancing Translational Sciences (NCATS)
